These results are taken from ChEMBL document CHEMBL1961873, “Compounds: GSK PKIS; Assays: Nanosyn kinase panel” (2012).

The structures appear in SMILES notation.

Assay [1] deals with T1, Tyrosine-protein kinase receptor TYRO3 (Homo sapiens) (UniProt Q06418).
T1 sequence (whole entry): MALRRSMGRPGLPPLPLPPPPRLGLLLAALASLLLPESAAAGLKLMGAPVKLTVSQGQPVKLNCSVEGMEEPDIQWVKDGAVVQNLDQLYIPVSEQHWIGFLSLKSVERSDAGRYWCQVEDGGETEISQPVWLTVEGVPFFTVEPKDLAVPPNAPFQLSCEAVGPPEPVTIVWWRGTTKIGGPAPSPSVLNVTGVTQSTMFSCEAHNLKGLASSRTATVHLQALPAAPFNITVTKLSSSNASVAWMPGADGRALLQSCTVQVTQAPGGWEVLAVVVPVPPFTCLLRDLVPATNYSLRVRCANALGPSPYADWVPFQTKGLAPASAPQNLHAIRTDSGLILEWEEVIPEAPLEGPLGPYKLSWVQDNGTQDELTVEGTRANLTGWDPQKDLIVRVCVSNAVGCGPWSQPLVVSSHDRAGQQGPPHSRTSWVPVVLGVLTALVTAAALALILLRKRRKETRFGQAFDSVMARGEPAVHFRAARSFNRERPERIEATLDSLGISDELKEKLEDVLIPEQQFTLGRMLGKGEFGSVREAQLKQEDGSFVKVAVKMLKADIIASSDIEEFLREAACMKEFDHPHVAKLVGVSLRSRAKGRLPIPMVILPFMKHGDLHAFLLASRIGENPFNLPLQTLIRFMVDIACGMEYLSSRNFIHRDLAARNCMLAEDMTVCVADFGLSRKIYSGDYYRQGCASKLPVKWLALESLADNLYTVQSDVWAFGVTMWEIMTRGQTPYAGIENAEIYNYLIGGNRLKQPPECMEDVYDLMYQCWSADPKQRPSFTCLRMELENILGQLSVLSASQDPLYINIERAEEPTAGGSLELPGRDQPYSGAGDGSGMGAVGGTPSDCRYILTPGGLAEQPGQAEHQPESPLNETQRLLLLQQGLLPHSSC
The following applies: at 1 µM.

Assay [2] addresses Tyrosine-protein kinase Yes (Homo sapiens) (UniProt P07947). The following applies: at 0.1 µM.
The target is the same in assay [3]. The following applies: at 1 µM.
The target in assay [4] is T2, Tyrosine-protein kinase ZAP-70 (Homo sapiens) (UniProt P43403).
T2 sequence (whole entry): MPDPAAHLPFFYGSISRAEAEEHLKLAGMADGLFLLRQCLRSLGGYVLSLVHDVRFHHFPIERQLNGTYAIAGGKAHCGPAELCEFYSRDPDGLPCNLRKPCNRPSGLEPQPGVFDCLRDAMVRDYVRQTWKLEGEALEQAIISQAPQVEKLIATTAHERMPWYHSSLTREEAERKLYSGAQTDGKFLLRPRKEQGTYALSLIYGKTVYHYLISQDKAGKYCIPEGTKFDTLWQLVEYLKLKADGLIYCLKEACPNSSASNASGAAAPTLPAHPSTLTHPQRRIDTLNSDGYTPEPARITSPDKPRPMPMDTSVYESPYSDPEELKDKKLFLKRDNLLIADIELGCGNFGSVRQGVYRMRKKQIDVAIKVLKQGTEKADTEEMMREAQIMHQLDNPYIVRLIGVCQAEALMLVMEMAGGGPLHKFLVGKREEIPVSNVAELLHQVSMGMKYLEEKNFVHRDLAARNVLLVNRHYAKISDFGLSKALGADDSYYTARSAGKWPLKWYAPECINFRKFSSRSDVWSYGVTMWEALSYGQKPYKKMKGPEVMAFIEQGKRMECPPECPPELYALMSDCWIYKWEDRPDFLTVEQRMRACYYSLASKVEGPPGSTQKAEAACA
The following applies: at 0.1 µM.

The target in assay [5] is T2, Tyrosine-protein kinase ZAP-70 (Homo sapiens). The following applies: at 1 µM.
The target in assay [6] is Serine/threonine-protein kinase B-raf (Homo sapiens) (UniProt P15056). The following applies: at 0.1 µM.
For assay [7] the target is unchanged. The following applies: at 1 µM.
Assay [8] deals with Serine/threonine-protein kinase B-raf (Homo sapiens), P15056 [V600E]. The following applies: at 0.1 µM.
For assay [9] the test system is unchanged. The following applies: at 1 µM.
Assay [10] addresses RAF proto-oncogene serine/threonine-protein kinase (Homo sapiens) (UniProt P04049). The following applies: at 0.1 µM.

Chain of RAF proto-oncogene serine/threonine-protein kinase (Homo sapiens) (P04049 whole entry): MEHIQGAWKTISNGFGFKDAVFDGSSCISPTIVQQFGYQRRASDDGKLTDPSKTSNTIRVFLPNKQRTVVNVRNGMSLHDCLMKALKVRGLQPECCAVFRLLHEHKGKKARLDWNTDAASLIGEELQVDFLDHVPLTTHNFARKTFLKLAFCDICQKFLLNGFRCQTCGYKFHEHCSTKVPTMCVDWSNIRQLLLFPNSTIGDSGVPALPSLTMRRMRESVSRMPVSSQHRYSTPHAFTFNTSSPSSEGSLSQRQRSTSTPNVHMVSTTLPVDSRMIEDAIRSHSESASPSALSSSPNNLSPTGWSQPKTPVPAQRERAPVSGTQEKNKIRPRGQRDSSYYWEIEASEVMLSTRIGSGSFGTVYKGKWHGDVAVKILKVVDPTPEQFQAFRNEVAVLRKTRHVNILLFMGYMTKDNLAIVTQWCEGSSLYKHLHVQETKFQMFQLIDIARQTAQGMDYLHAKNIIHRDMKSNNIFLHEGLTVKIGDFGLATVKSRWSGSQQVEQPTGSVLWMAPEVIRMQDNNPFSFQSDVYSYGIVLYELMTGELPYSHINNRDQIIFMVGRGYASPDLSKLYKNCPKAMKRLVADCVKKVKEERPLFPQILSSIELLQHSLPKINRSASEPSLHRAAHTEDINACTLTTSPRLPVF
Chain of Serine/threonine-protein kinase B-raf (Homo sapiens), P15056 [V600E] (P15056 whole entry V600E): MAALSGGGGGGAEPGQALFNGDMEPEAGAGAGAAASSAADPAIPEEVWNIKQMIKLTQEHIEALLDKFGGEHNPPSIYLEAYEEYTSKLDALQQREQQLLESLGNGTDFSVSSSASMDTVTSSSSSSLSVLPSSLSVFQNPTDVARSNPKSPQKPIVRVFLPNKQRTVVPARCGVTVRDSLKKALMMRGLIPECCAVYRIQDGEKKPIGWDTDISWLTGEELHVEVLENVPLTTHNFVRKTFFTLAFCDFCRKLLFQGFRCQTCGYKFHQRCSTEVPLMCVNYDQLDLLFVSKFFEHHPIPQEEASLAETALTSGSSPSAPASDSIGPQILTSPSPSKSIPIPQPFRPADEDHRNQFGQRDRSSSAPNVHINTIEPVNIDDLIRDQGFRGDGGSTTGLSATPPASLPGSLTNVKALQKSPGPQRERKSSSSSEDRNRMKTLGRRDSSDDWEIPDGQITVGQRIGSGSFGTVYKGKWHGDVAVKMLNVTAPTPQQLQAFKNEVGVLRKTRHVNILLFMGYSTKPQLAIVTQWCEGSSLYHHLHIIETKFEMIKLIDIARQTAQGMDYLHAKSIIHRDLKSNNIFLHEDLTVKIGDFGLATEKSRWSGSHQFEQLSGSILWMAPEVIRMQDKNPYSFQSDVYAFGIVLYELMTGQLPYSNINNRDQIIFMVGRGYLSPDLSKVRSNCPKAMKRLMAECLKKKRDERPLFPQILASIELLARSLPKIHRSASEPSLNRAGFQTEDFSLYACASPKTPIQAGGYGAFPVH
Chain of Serine/threonine-protein kinase B-raf (Homo sapiens) (P15056 whole entry): as the sequence (P15056 whole entry V600E) above, with E600V counted along it
Chain of Tyrosine-protein kinase Yes (Homo sapiens) (P07947 2-543 limits assumed): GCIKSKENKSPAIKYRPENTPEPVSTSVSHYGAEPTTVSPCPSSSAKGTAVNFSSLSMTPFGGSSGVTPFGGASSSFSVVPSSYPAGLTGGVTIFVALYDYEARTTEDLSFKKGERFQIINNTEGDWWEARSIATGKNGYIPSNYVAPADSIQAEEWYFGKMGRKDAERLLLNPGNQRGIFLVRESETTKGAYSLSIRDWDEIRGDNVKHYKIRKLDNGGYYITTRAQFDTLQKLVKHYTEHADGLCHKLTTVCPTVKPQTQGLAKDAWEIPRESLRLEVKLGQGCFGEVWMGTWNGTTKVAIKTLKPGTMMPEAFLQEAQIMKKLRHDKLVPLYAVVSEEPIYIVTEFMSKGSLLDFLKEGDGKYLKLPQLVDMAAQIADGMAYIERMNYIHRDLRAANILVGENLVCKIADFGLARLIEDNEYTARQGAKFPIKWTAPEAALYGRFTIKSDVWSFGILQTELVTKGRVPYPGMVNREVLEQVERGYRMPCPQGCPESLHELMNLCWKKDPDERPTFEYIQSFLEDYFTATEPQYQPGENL

As usually defined, the inhibition is the change of the read-out against control, counted positive when it falls. Regarding `CN1CCN(C(=O)c2ccc(NC(=O)Nc3ccc(N(C)c4ccnc(Nc5ccc(CS(C)(=O)=O)cc5)n4)cc3)cc2)CC1`, the inhibition in [1] was 21.9%; in assay [2], 2.29%; in assay [3] it was 16.2%; in assay [4] it was 2.02%; in assay [5], 5.2%; in [6], 2.69%. For the same molecule, the inhibition in assay [7] came out at 14.5%; in [8], 3.84%; in assay [9], 11.8%; in assay [10] it was 2.58%.
In the case of `COc1cc2ncn(-c3cc(OCc4ccccc4S(C)(=O)=O)c(C#N)s3)c2cc1OC`, the inhibition in [1] stood at 20.1%; in [2], 8.67%; in assay [3], 39.2%; in [5], 4%; in assay [6], 5.38%; in [7], 8.14%. Moreover, the values for the inhibition in [8], in assay [9] and in [10] were 4.97%, 6.91% and 5.23%, respectively.
As for `COc1cccc(-n2ncc3c(N/N=C/c4ccc(S(C)(=O)=O)cc4)ncnc32)c1`, the inhibition in assay [1] is 22.4%; in [2], 31.9%; in [3], 57.4%; in assay [4] it was -3.44%; in assay [5], 1.31%; in [6] it was 7.5%. Further, the inhibition in [7] was 16.4%; in assay [8] it was 8.25%; in assay [9] it was 20.2%; in assay [10], -3.03%.
On to `c1ccc(Nc2ncc(-c3ccccc3)o2)cc1`, for which the inhibition in [1] was 6.84%; in assay [2], 2.4%; in assay [3], 6.64%; in assay [4] it was -1.32%; in [5], 1.41%; in assay [6], 5.93%. Besides, the inhibition in [7] stood at 7.7%; in [8], 5.02%; in [9], 4.39%; in assay [10] it was 2.39%.
Take `CC(C)c1ccc(Nc2nccc(-c3cnn4ncccc34)n2)cc1`: the inhibition was 4.27% in [1]; 3.25% in [2]; 6.98% in [3]; 1.01% in assay [4]; 6.84% in [5]; 4.59% in assay [6]. Further, the inhibition in [7] stood at 13.7%; in assay [8], 5.11%; in [9] it was 11.6%; in assay [10], 0.59%.
Consider `Cc1cc(Cl)cc2c1NC(=O)C2=NNc1ccc(S(N)(=O)=O)cc1`, for which the inhibition came out at 3.93% in [1]; 0.95% in assay [2]; 2.2% in assay [3]; 1.82% in assay [4]; 1.81% in assay [5]; 4.13% in assay [6]. Also, the inhibition worked out at 1.81% in assay [7], 4.19% in assay [8], 2.74% in [9] and 0.2% in assay [10].
Turning to `O=C1Nc2ccc(-c3cccnc3)cc2C1=Cc1cc(Br)c(O)c(Br)c1`, the inhibition is 9.95% in [1]; 2.64% in [2]; 5.79% in assay [3]; -8.3% in assay [5]; 8.77% in assay [6]; 18.3% in [7]. The inhibition in assay [8] is 8.84%; in assay [9], 18.1%; in [10] it was -2.68%.
Turning to `CN(C)C(=O)O[C@@H]1CN[C@@H](C#Cc2cc3ncnc(Nc4ccc(OCc5cccc(F)c5)c(Cl)c4)c3s2)C1`, the inhibition is -0.16% in assay [1]; 3.49% in [2]; 5.24% in assay [3]; 0.96% in [4]; 2.42% in [5]; 0.07% in assay [6]. For the same molecule, the inhibition in assay [7] is 3.2%; in [8], 0.85%; in assay [9] it was 3.23%; in assay [10], -2.83%.
On to `COc1cc(/C=N/Nc2ncnc3c2cnn3C(C)C)ccc1O`, for which the inhibition in assay [1] came to 25.9%; in assay [2] it was 11.9%; in [3], 50.8%; in [4], 1.87%; in assay [5] it was 4.45%; in [6], 2.16%. Moreover, the inhibition in assay [7] was found to be 2.26%; in [8], 2.21%; in [9] it was 1.64%; in [10], 9.62%.
Take `ON=C1CCc2cc(-c3nc(C4CCNCC4)[nH]c3-c3ccncc3)ccc21`: the inhibition in [1] is 1.37%; in [2], -1.71%; in [3], 0.86%; in assay [4], 1.57%; in assay [5] it was 1.96%; in assay [10] it was -7.53%.
`COc1cc(Nc2nccc(-c3cnn4ncccc34)n2)cc(OC)c1`: the inhibition stood at 14.9% in assay [1]; 9.16% in assay [2]; 39.8% in assay [3]; 4.5% in [4]; 14.2% in assay [5]; 3.83% in [6]. Also, the inhibition was 28.9% in [7], 4.91% in assay [8], 28.7% in assay [9] and -0.8% in assay [10].
As for `OCc1ccc(-c2nc(-c3ccccn3)c(-c3ccc4c(c3)OCO4)[nH]2)cc1`, the inhibition in assay [1] is 1.02%; in assay [2], 1.58%; in [3], -0.01%; in assay [4], 1.4%; in assay [5], 0.81%; in [6] it was 5.65%. In addition, the inhibition in [7] is 7.13%; in assay [8], 6.24%; in assay [9] it was 7.48%; in assay [10], -1.74%.
As to `Nc1nccc(C#Cc2cncnc2Nc2ccc(OCc3cccc(F)c3)c(Cl)c2)n1`, the inhibition is 3.66% in assay [1]; -0.62% in [2]; 5.85% in [3]; 1.97% in assay [4]; 3.29% in [5]; 3.49% in [6]. Moreover, the inhibition was 6.72% in assay [7], 3.75% in assay [8], 5.29% in [9] and -0.89% in assay [10].
Consider `NC(=O)c1sc(-n2cnc3ccccc32)cc1OCc1ccccc1Br`, for which the inhibition in assay [1] is 1.89%; in assay [2] it was 2.41%; in [3], 7.85%; in [4], -2.78%; in [5], -2.62%; in [6], 5.54%. Also, the inhibition in [7] was found to be 6.15%; in assay [8] it was 4.91%; in assay [9] it was 3.77%; in [10] it was 3.4%.
With `CS(=O)(=O)Nc1cccc(-c2ccc3c(NC(=O)C4CC4)n[nH]c3c2)c1`, the inhibition stood at 17.9% in assay [1]; 2.95% in [2]; 2.86% in assay [3]; 1.35% in assay [4]; 1.3% in [5]; 1.25% in [6]. For the same molecule, the inhibition is 2.51% in [7], 1.61% in assay [8], 2.94% in assay [9] and 8.26% in assay [10].
Consider `COc1ccc(-c2nn3ncccc3c2-c2ccnc(Nc3cccc(C(F)(F)F)c3)n2)cc1`, for which the inhibition in assay [1] is 4.06%; in assay [2], 26.3%; in assay [3] it was 79.8%; in assay [4], -0.73%; in assay [5], 1.1%; in assay [6], 4.3%. In addition, the inhibition in assay [7] was 6.08%; in assay [8], 4.63%; in assay [9] it was 4.39%; in [10], -2.4%.
With `COC(=O)c1cncc(/C=C/c2c(C)cc(O)cc2C)c1`, the inhibition was 7.16% in assay [1]; 4.43% in [2]; 18.8% in [3]; 2.93% in assay [4]; -0.01% in assay [5]; 6.07% in [6]. In addition, the inhibition in assay [7] came out at 9.71%; in [8], 5.41%; in assay [9], 8.24%; in [10] it was 1.93%.
